Measurements taken from PubChem BioAssay (NCI).
About 83,000 compounds went through this panel and 20% of them were active in at least one assay; those are over-represented in the sample as a whole.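 Growth was measured after 48 h exposure to one concentration of compound in 96-well plates. Values under 10 count as active.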 Values without a mark were called inactive. Active and inactive are the calls of the source.

Legend:
Experiment in all cases: NCI-60 one-dose screen, 48 h (100 = growth as untreated, 0 = no growth, -100 = all killed)
SR leukemia = details: 10 µM
RPMI-8226 leukemia = details: 10 µM
OVCAR-8 ovarian = details: 10 µM
OVCAR-5 ovarian = details: 10 µM
OVCAR-4 ovarian = details: 10 µM
SK-OV-3 ovarian = details: 10 µM
IGROV1 ovarian = details: 10 µM
OVCAR-3 ovarian = details: 10 µM
HS 578T breast = details: 10 µM
T-47D breast = details: 10 µM
BT-549 breast = details: 10 µM
MDA-MB-435 melanoma = details: 10 µM
SW-620 colon = details: 10 µM
MCF7 breast = details: 10 µM unless noted
HCT-116 colon = details: 10 µM
HCC-2998 colon = details: 10 µM
KM12 colon = details: 10 µM
NCI/ADR-RES ovarian = details: 10 µM

SMILES	growth (SR leukemia)	growth (RPMI-8226 leukemia) [%]	growth (OVCAR-8 ovarian) [%]	growth (OVCAR-5 ovarian) [%]	growth (OVCAR-4 ovarian) [%]	growth (SK-OV-3 ovarian) [%]	growth (IGROV1 ovarian) [%]	growth (OVCAR-3 ovarian) [%]	growth (HS 578T breast) [%]	growth (T-47D breast) [%]	growth (BT-549 breast) [%]	growth (MDA-MB-435 melanoma) [%]	growth (SW-620 colon) [%]	growth (MCF7 breast) [%]	growth (HCT-116 colon) [%]	growth (HCC-2998 colon)	growth (KM12 colon) [%]	growth (NCI/ADR-RES ovarian) [%]
CCCCOC(=O)c1ccc(C(C)C)cc1	102%	110	106	102	102	90.4	100	106	108	88.7	92.1	103	111	94.9	85.4	107%	104	–
O=[N+]([O-])c1ccc(/C=C/C=C/c2ccccc2)c(Cl)c1	95.2%	87.6	98.8	102	82.5	98.8	88	105	–	74.3	102	99.5	98.1	74.2	76.6	97.3%	94.5	108
O=C(CN1CCNCC1)N1CCOCC1	82.6%	99.3	91.9	109	110	110	115	122	–	102	113	109	108	97.8	103	108%	108	107
CCCCCCCCCCCCCCCCC1CC(=O)OC1=O (stereo not drawn)	99.3%	108	101	102	108	106	124	119	106	97.4	–	101	105	98.5	–	114%	108	113
COc1cc(C(N)=O)cc(OC)c1OC	93.3%	106	98.1	98.1	110	111	108	117	106	110	108	116	109	105	–	105%	107	–
Cc1nc2c(ccc3ccccc32)s1	91.3%	100	94.1	102	108	107	109	121	–	102	109	115	107	99.2	103	75.1%	117	108
CCOC(=O)CSc1c([N+](=O)[O-])ncn1C	86.4%	99.7	103	91.8	105	110	95.5	103	103	101	–	101	103	88.2	103	107%	96.2	–
O=c1[nH]cc(Cl)cc1O	76.2%	69.9	91	106	101	101	91	88.3	91	70.5	90.6	76.4	98.6	91.2	94.3	96.9%	57.7	–
S=C1CCCCCN1	102%	98.3	104	103	111	119	110	115	105	100	103	104	107	99.4	102	112%	105	–
O=c1cc(-c2ccccc2)nc2cc(-c3ccco3)[nH]n12	13.1%	71.6	101	116	91.5	90.3	70.5	93.7	89.2	65.4	98.3	41.8	81.7	28	90.3	91.7%	–	–
Nc1ccc(N=Nc2ccc(S(=O)(=O)O)cc2)c2ccccc12	96.9%	98	103	106	103	72.2	94.1	99	96.6	57.3	102	98.6	88.7	91.4	89	88.3%	99.2	–
c1ccc(CN2COc3c(ccc4c3OCN(Cc3ccccc3)C4)C2)cc1	5.08% (active)	21.9	23	41.8	26.3	10.1	32.1	24.6	53.6	13.1	12.6	22.1	29.8	28.5	22	-14.5% (active)	25.3	–
O=C1C=CC(=O)N1c1ccc(I)cc1Cl	110%	92.5	73.7	102	99.4	109	113	118	109	84.1	–	–	107	98.1	–	95.7%	115	97.9
NC(=S)CN1CCOCC1	78.2%	93.7	105	105	121	112	102	111	–	114	–	111	103	–	109	102%	102	105
Cc1cc(Cc2cc(C)c(N)cc2N)c(N)cc1N	55.2%	92.8	89.7	116	111	82.2	87.5	–	93.8	83.5	98.3	106	90.8	88.6	94.8	108%	99.5	95.8
CCOC(=O)C(O)C(O)C(=O)OCC (stereo not drawn)	104%	110	105	100	110	108	115	–	103	98	107	108	101	107	103	111%	102	108
O=[N+]([O-])c1ccccc1N=Nc1ccc(O)cc1O	93%	109	104	126	99.5	101	92.9	122	–	104	101	120	116	94.7	100	–	110	118
O=C(CS)Nc1ccc2ccccc2c1	94.9%	44.9	114	102	116	108	107	–	–	90.9	118	116	95.2	85.3	–	80.5%	102	112
O=c1[nH]c(O)c(/C=C2/C=Nc3ccccc32)[nH]1	76.3%	78	98.1	96	90	112	93.8	100	–	85.5	107	102	104	56.3	96.4	–	88.4	96.4
COC(=O)c1ccc(NC(=O)CCl)cc1	38.7%	70.4	85.5	96.4	95.4	96.7	–	82.4	74.9	69.7	67.9	73.8	76.6	58.3	70	113%	83.6	97.1
